# FXIa single inh: human FXIa protease inhibitors, primary screen, biochemical, single compound per well | purified human FXIa, fluorogenic AMC substrate cleavage | inhibition, % at 10 µM | 33,000 compounds, 0.3% hits;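 active = inhibition above 40% in the primary screen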
# FXIIa inh: human FXIIa protease inhibitors, primary screen, biochemical, single well; Coagulation factor XII (Homo sapiens), P00748; purified human FXIIa, AMC substrate fluorescence, 2 h; inhibition, % at 10 µM; 33,000 compounds, 0.2% hits; AID 701, 2007; in the data active = inhibition above about 30%
# A number is an active result; – = inactive. Sampled rows, rich in hits. Any-hit rate of the full collection: about 0.33%.
SMILES,FXIa single inh,FXIIa inh
Cc1ccc(C(=O)ONc2ccc(N=NC(=O)c3ccccc3O)cc2)cc1,43,–
O=c1nc(-c2ccccc2)c2cc(Cl)ccc2[nH]1,103,–
C=CCn1c(SCC(=O)Nc2cccc(C)c2)nnc1-c1cnccn1,–,–
COc1ccc(S(=O)(=O)N2CCC(C(=O)N3CCc4ccccc4C3)CC2)cc1Cl,61,–
COc1cccc(-c2nc3ccccc3c(=O)o2)c1,–,30
COC(=O)c1ccc(NC(=O)CCN2CCN(CCC(=O)Nc3ccc(C(=O)OC)cc3)CC2)cc1,–,–
COC(=O)c1[nH]c2ccc(Br)cc2c1NC(=O)CN1CCCc2ccccc21,45,–
O=C(Nc1ccc(Cl)cc1)[C@@H]1[C@@H]2C(=O)N(c3ccc4ccccc4c3)C(=O)[C@@H]2[C@H]2C=CC=NN21,–,–
COC(=O)c1ccc(NC(=O)c2ccccc2SC)cc1,–,–
O=C(C1CCCCC1)N1CCCC(c2nc3c(nnn3Cc3ccccc3)c(=O)[nH]2)C1 (stereo unspecified),–,–
c1ccc(CCn2c(C3CC3)nc3ccccc32)cc1,–,–
CC(c1ccccc1)n1cc(C(=O)NCc2ccccn2)nn1 (stereo unspecified),–,–
CCn1c(SCC(=O)O)nc2sc3c(c2c1=O)CCC3,–,–
Cc1ccc(NC(=O)C2(S(=O)(=O)c3ccc(C)cc3)CC2)cc1,–,30
CC1CCc2c(C(=O)Oc3cccc(-n4cnnn4)c3)csc2C1 (stereo unspecified),–,–
CCCCN(N=Nc1nonc1OC)c1nonc1OC,–,–
CCn1nc(CC(=O)Nc2nnc(CC(=O)N3CCOCC3)s2)c2ccccc2c1=O,–,–
Cc1c(NC(=O)c2cc(C3CC3)on2)c(=O)n(-c2ccccc2)n1C,–,–
O=C(NCc1ccc2c(c1)OCO2)C1CCCN(S(=O)(=O)c2cccc3nonc23)C1 (stereo unspecified),–,–
